Results as given in PubChem BioAssay (Tox21).
Unmarked numbers belong to inactive results. Inconclusive results are not listed. Entries that show only a call come without a potency. Activity calls are given as the source filed them. Unless noted, calls follow the shape of the full dose curve.

How the values were obtained:
[1] = Nuclear factor erythroid 2-related factor 2/antioxidant responsive element (Nrf2/ARE) small molecule agonists: qHTS cell viability counter screen in human keratinocytes (AID 1919968; active = well fitted curve in the direction sought with a large enough effect in the repeat runs; an effect the other way counts as inactive or inconclusive; also: nearly all actives have a fitted effect of over 55% in size; also: potency is read from the fitted curve at half-maximal effect)
Method in brief: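 Fluorescence read-out from CellTiter-Fluor after 1 h at 37 C. Wells held HaCaT-derived ARE-luciferase reporter cells (1,500/well) treated 23 h with DMSO-dissolved compounds. Run in the same wells as the luciferase agonist read.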

[2] = Nuclear factor erythroid 2-related factor 2/antioxidant responsive element (Nrf2/ARE) small molecule agonists: luciferase reporter gene qHTS assay in human keratinocytes (AID 1919969); also: nearly all actives have a fitted effect of over 35% in size; also: potency is read from the fitted curve at half-maximal effect
[3] = molecular target: Gonadotropin-releasing hormone receptor (Homo sapiens) (UniProt P30968); assay: Human gonadotropin-releasing hormone receptor (GnRHR) small molecule agonists, calcium flux assay in GnRHR-HEK293 cells (AID 1920063); also: nearly all actives have a fitted effect of over 35% in size
Sequence of Gonadotropin-releasing hormone receptor (Homo sapiens) (P30968 whole entry, looked up): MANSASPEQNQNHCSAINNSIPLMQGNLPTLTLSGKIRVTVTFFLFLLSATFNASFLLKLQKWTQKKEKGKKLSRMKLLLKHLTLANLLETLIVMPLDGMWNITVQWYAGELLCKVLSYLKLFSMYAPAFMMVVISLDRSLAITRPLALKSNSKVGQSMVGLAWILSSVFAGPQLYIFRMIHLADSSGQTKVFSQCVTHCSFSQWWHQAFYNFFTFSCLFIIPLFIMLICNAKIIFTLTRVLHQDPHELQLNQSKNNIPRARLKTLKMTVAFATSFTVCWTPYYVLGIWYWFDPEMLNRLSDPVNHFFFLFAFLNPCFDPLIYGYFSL
Method in brief: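 Calcium-dye fluorescence, Ex/Em=480/540, recorded every 1 sec over 3 min after compound addition to GnRHR-HEK293 cells. Cells had been seeded 18 hours earlier and dye-loaded for 1 hour at 37 C. Fifteen concentrations, triplicates.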

[4] = molecular target: KiSS-1 receptor (Homo sapiens) (UniProt Q969F8); assay: Human kisspeptin (KISS1R) small molecule agonists, calcium flux assay in KISS1R-HEK293 cells (AID 1920064; active = well fitted curve in the direction sought with a large enough effect in the repeat runs; an effect the other way counts as inactive or inconclusive)
Sequence of KiSS-1 receptor (Homo sapiens) (Q969F8 whole entry, looked up): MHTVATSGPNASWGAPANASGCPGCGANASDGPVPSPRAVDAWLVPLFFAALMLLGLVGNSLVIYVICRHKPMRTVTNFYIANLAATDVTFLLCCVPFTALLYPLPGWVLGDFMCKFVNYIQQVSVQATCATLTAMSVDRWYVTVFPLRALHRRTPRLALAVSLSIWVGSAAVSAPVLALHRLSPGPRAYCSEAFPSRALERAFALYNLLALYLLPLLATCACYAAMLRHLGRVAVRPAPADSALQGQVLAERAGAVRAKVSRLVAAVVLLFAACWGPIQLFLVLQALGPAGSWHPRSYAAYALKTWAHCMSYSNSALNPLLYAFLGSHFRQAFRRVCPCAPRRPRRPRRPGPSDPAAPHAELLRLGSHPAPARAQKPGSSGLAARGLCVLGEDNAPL
Method in brief: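 Calcium flux read-out: kinetic fluorescence at Ex/Em=480/540, 1 s intervals over 3 min, after pin-tool compound addition to dye-loaded KISS1R-HEK293 cells. Fifteen concentrations, triplicates.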

[5] = G protein-coupled receptor (GPCR) small molecule agonists, calcium flux assay: HEK293 wild type cell line counter screen (AID 1920065)
Method in brief: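 Agonist mode; 18 h seeding at 37 C, 1 h dye load at 37 C; compounds pinned from DMSO, ATP as positive control; kinetic fluorescence 480/540 nm, 3 min, 1 s reads; 15 concentrations, triplicate.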

[6] = p53 small molecule agonists, cell-based qHTS assay with human liver microsomes (AID 1963577);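 also: p53 response element beta-lactamase reporter cells with liver microsomes plus NADPH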
Method in brief: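 HLM-supplemented p53RE-bla reporter assay: 16 h compound exposure at 37 C, microsomes and NADPH each 0.5 mg/mL final, read by fluorescence intensity.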

[7] = p53 small molecule agonists, cell-based qHTS assay with rat liver microsomes (AID 1963578)
Method in brief: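 Quantitative HTS of the Tox21 10K library: p53RE-bla cells, rat liver microsomes plus NADPH at 0.5 mg/mL final each, 16 h at 37 C, beta-lactamase fluorescence detection.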

[8] = p53 small molecule agonists, cell-based qHTS assay with rat liver microsomes: qHTS cell viability counter screen (AID 1963580); also: nearly all actives have a fitted effect of over 45% in size; also: potency is read from the fitted curve at half-maximal effect
Method in brief: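 Cytotoxicity counter screen: intracellular ATP measured by CellTiter-Glo luminescence in the same wells as the beta-lactamase reporter read, on HCT-116 p53RE-bla cells exposed 16 h at 37 C to compounds with rat liver microsomes and NADPH, each 0.5 mg/mL final.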

[9] = p53 small molecule agonists, cell-based qHTS assay: qHTS cell viability counter screen (AID 1963581); also: nearly all actives have a fitted effect of over 45% in size; also: potency is read from the fitted curve at half-maximal effect
Method in brief: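 Cytotoxicity read-out: ATP-based luminescence (CellTiter-Glo, 30 min RT) measured in the same wells as the p53 reporter assay, HCT-116 p53RE-bla cells, 16 h compound exposure at 37 C.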

[10] = molecular target: 5-hydroxytryptamine receptor 2A (Homo sapiens) (UniProt P28223); assay: 5-hydroxytryptamine receptor 2A (HTR2A) small molecule antagonists, cell-based qHTS assay (AID 1963586); also: nearly all actives have a fitted effect of over 45% in size
Sequence of 5-hydroxytryptamine receptor 2A (Homo sapiens) (P28223 whole entry, looked up): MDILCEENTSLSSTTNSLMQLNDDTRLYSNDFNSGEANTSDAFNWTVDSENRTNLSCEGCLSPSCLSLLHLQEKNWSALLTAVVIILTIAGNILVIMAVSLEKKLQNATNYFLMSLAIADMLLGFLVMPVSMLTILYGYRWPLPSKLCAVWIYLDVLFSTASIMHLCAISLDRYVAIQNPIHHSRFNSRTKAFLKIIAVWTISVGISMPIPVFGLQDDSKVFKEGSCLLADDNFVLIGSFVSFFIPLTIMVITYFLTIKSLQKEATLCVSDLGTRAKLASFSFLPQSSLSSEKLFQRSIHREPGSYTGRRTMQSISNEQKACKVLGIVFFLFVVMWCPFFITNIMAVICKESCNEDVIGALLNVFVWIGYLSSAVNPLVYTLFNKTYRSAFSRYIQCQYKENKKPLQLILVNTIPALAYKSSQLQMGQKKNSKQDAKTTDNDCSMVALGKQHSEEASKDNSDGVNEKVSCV
Method in brief: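 CHO cells stably expressing human HTR2A were plated for 18 h at 37 C, then loaded with calcium dye for 1 h. Compounds were preincubated 5 min at room temperature before DOI (4 nM solution) was added. Kinetic fluorescence was read for 3 min.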

[11] = molecular target: 5-hydroxytryptamine receptor 2A (Homo sapiens) (UniProt P28223); assay: 5-hydroxytryptamine receptor 2A (HTR2A) small molecule agonists, cell-based qHTS assay (AID 1963587); also: nearly all actives have a fitted effect of over 30% in size; also: potency is read from the fitted curve at half-maximal effect
Method in brief: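 CHO cells stably expressing human HTR2A, plated 18 h, loaded with calcium dye 1 h at 37 C. Agonist mode: compounds added and intracellular calcium fluorescence recorded kinetically for 2 min at 1 sec intervals.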

[12] = molecular target: Muscarinic acetylcholine receptor M1 (Homo sapiens) (UniProt P11229); assay: Cholinergic receptor muscarinic 1 (CHRM1) small molecule antagonists, cell-based qHTS assay (AID 1963588); also: nearly all actives have a fitted effect of over 40% in size; also: potency is read from the fitted curve at half-maximal effect
Sequence of Muscarinic acetylcholine receptor M1 (Homo sapiens) (P11229 whole entry, looked up): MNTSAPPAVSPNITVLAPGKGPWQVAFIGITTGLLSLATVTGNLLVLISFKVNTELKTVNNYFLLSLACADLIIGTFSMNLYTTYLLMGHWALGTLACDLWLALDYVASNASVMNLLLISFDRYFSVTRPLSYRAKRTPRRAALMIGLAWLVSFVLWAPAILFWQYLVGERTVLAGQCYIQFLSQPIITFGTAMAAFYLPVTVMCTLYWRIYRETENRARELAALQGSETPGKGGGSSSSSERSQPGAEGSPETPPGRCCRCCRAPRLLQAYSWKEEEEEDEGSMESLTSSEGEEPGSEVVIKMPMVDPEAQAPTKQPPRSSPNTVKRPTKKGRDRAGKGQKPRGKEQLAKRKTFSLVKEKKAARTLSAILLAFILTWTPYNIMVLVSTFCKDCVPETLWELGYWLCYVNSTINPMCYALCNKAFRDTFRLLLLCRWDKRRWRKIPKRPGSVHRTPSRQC
Method in brief: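 Compounds were tested at 15 concentrations in three independent runs. Dye-loaded CHRM1-CHO cells were exposed 5 min at room temperature before stimulation by acetylcholine added at 50nM. Intracellular calcium was read kinetically on FDSS for 3 min.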

[13] = cAMP Responsive Elements (CRE) small molecule antagonists, cell-based qHTS assay (AID 1963591; active = well fitted inhibition curve with a large enough effect in the signal ratio in the repeat runs, not every such curve was filed as active; the % refers to the signal ratio; also: potency is read from the fitted curve at half-maximal effect)
Method in brief: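 HEK293T CRE-bla; 18 h preincubation; compound pin-transfer; NKH477 0.25 uM final, 3 h, 37 C; LiveBLAzer FRET substrate 2 h RT.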

[14] = molecular target: Beta-2 adrenergic receptor (Homo sapiens) (UniProt P07550); assay: Adrenergic beta2 receptor (ADRB2) small molecule antagonists, cell-based qHTS assay (AID 1963592); also: nearly all actives have a fitted effect of over 50% in size; also: potency is read from the fitted curve at half-maximal effect
Sequence of Beta-2 adrenergic receptor (Homo sapiens) (P07550 whole entry, looked up): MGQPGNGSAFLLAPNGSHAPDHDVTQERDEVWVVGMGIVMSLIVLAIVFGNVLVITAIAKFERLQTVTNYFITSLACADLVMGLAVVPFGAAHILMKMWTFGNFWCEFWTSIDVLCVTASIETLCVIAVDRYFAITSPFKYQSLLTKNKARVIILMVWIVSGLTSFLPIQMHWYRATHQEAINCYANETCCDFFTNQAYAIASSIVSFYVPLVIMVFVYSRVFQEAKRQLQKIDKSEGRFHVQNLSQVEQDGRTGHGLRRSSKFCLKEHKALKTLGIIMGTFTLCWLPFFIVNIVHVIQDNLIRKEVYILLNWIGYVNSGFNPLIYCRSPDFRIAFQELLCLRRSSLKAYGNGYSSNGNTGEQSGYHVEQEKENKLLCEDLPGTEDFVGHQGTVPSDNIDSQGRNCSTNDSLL
Method in brief: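 Assay format: CHO-ADRB2 cells, 18-20hr seeding at 37C/5% CO2, then compound plus 1nM isoproterenol agonist mix for 0.5hr RT. Homogeneous time-resolved fluorescence cAMP detection after 1hr, expressed as 665/615 nm ratio.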

[15] = molecular target: D(2) dopamine receptor (Homo sapiens) (UniProt P14416); assay: Dopamine D2 receptor (DRD2) small molecule agonists, cell-based qHTS assay (AID 1963594); also: nearly all actives have a fitted effect of over 35% in size; also: potency is read from the fitted curve at half-maximal effect
Sequence of D(2) dopamine receptor (Homo sapiens) (P14416 whole entry, looked up): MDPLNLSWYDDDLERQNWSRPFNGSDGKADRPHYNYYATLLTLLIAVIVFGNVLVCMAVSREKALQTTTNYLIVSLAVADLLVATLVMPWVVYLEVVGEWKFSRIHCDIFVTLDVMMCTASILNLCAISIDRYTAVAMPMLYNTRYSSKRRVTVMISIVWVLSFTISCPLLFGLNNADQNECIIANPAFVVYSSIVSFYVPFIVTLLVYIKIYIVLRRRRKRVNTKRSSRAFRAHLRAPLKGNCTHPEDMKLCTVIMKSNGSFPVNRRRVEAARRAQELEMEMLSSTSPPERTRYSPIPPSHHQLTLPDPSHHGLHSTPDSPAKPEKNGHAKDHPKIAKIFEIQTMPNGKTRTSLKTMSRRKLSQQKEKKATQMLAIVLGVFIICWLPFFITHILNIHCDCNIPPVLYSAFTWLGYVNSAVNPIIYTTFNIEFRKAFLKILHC
Method in brief: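 HEK293 cells stably expressing human DRD2, pre-treated with PDE inhibitor Ro20-1724 (0.1 mM final) and compound 10 min at room temperature, then stimulated with NKH477 (200nM […]) for 30 min. cAMP read by HTRF (665/620 nm).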

[16] = molecular target: D(2) dopamine receptor (Homo sapiens) (UniProt P14416); assay: Dopamine D2 receptor (DRD2) small molecule antagonists, cell-based qHTS assay (AID 1963595; active = well fitted inhibition curve with a large enough effect in the signal ratio in the repeat runs, with a control signal flat; the % refers to the signal ratio; also: potency is read from the fitted curve at half-maximal effect)
Method in brief: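 HTRF cAMP read-out at 665 and 620 nm emission (340 nm excitation). Antagonist mode: compounds were tested against 12 nM quinpirole in DRD2-HEK293 cells, with 200 nM NKH477 raising cAMP and 0.1 mM Ro20-1724 blocking its breakdown.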

[17] = molecular target: Muscarinic acetylcholine receptor M1 (Homo sapiens) (UniProt P11229); assay: Cholinergic receptor muscarinic 1 (CHRM1) small molecule agonists, cell-based qHTS assay (AID 1963589); also: nearly all actives have a fitted effect of over 35% in size
Method in brief: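 Calcium flux read-out: kinetic fluorescence at 1 sec intervals after pin-tool compound addition to dye-loaded CHRM1-CHO cells (human M1). Agonist mode; 15 concentrations tested in triplicate independent runs.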

[18] = molecular target: Beta-2 adrenergic receptor (Homo sapiens) (UniProt P07550); assay: Adrenergic beta2 receptor (ADRB2) small molecule agonists, cell-based qHTS assay (AID 1963593);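 also: CHO cells stably overexpressing human ADRB2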
Method in brief: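 CHO cells stably over-expressing ADRB2 were plated overnight at 37C, then dosed with compounds plus a stimulation mix containing 100uM IBMX and 25uM Ro-20-1724 for 0.5hr at room temperature. cAMP was measured by HTRF competition, 1hr.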

[19] = p53 small molecule agonists, cell-based qHTS assay (AID 1963582; active = well fitted activation curve with a large enough effect in the signal ratio in the repeat runs, not every such curve was filed as active; the % refers to the signal ratio)
Method in brief: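 Fluorescence intensity read-out of a beta-lactamase reporter under a p53 response element. Cells were exposed to DMSO-dissolved compounds for 16 h at 37 C, then developed with FRET substrate for 2 h at RT.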

[20] = cAMP Responsive Elements (CRE) small molecule agonists, cell-based qHTS assay (AID 1963590)
Method in brief: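 Beta-lactamase reporter readout: LiveBLAzer B/G FRET substrate, 2 h at room temperature, added after 3 h compound treatment of CRE-bla HEK 293T cells at 37 C/5% CO2.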

Structure (SMILES)	Potency [1]	Potency [2]	Potency [3]	outcome [4]	outcome [5]	Potency [6]	Potency [7]	Potency [8]	Potency [9]	Potency [10]	Potency [11]	Potency [12]	Potency [13]	Potency [14]	Potency [15]	Potency [16]	Potency [17]	Potency [18]	Potency [19]	Potency [20]
O=C1OC(O)C(C(Cl)Cl)=C1Cl (configuration not stated)	63 µM (active)	25.1 µM (active)	inactive	inactive	inactive	inactive	inactive	inactive	inactive	inactive	inactive	inactive	44.6 µM (active)	inactive	inactive	inactive	–	–	–	–
O=C(O)Cc1ccccc1Oc1ccc(Cl)cc1Cl	inactive	inactive	inactive	inactive	inactive	inactive	inactive	inactive	inactive	–	inactive	inactive	inactive	inactive	inactive	inactive	inactive	inactive	–	–
Nc1ccc(Cl)c([N+](=O)[O-])c1	inactive	54.5 µM (active)	inactive	inactive	inactive	inactive	inactive	inactive	inactive	inactive	inactive	inactive	inactive	inactive	inactive	inactive	inactive	inactive	–	–
CN1[C@@H]2CC[C@H]1CC(OC(=O)C(O)c1ccccc1)C2 (some centres not stated)	inactive	inactive	inactive	inactive	inactive	inactive	inactive	inactive	–	–	–	–	–	inactive	inactive	inactive	–	inactive	inactive	inactive
O=[N+]([O-])c1cccc(I)c1	inactive	inactive	inactive	inactive	inactive	inactive	inactive	inactive	inactive	inactive	inactive	inactive	inactive	inactive	inactive	inactive	inactive	–	–	inactive
c1ccc(CNCCNCc2ccccc2)cc1	inactive	inactive	inactive	inactive	inactive	inactive	inactive	inactive	inactive	inactive	inactive	inactive	–	inactive	–	inactive	inactive	–	–	–
CC(CCc1ccc(O)cc1)NCCc1ccc(O)c(O)c1 (configuration not stated)	inactive	inactive	inactive	inactive	inactive	inactive	inactive	inactive	–	–	–	–	–	inactive	0.0779 µM (active)	10.6 µM (active)	–	–	–	–
CN1CCC[C@@H]1Cc1c[nH]c2ccc(CCS(=O)(=O)c3ccccc3)cc12	inactive	inactive	inactive	inactive	inactive	inactive	inactive	inactive	–	–	0.107 µM (active)	inactive	inactive	inactive	inactive	inactive	inactive	–	inactive	inactive
CC(C)=CCC1C(=O)N(c2ccccc2)N(c2ccccc2)C1=O	inactive	29.8 µM (active)	inactive	inactive	inactive	inactive	inactive	inactive	inactive	inactive	inactive	inactive	inactive	–	inactive	–	inactive	inactive	–	–
O=C(Oc1ccccc1C(=O)O)c1ccccc1O	inactive	inactive	inactive	inactive	inactive	inactive	inactive	inactive	inactive	–	–	–	inactive	–	inactive	inactive	–	inactive	–	inactive
O=c1[nH]cccc1O	inactive	inactive	inactive	inactive	inactive	inactive	inactive	inactive	–	inactive	inactive	inactive	inactive	inactive	inactive	inactive	inactive	–	inactive	inactive
CCN(CC)c1ccc(C(=C2C=CC(=[N+](CC)CC)C=C2)c2ccc(S(=O)(=O)O)cc2S(=O)(=O)[O-])cc1	24.3 µM (active)	inactive	inactive	inactive	inactive	inactive	inactive	18.2 µM (active)	9.13 µM (active)	inactive	–	inactive	inactive	–	–	–	inactive	–	–	inactive
Nc1ccc(S(=O)(=O)O)cc1	inactive	inactive	inactive	inactive	inactive	inactive	inactive	inactive	–	inactive	inactive	inactive	inactive	inactive	inactive	inactive	inactive	–	inactive	inactive
CCCCCCCCCCn1cc[n+](CCCCCCCCCC)c1C	21.7 µM (active)	inactive	inactive	inactive	inactive	inactive	inactive	32.4 µM (active)	36.4 µM (active)	–	55 µM (active)	2.98 µM (active)	21.7 µM (active)	27.3 µM (active)	inactive	–	inactive	–	–	–
CCN(CC)CC(=O)Nc1c(C)cccc1C(=O)OC	inactive	inactive	inactive	inactive	inactive	inactive	inactive	inactive	inactive	inactive	inactive	–	inactive	inactive	–	inactive	–	–	–	inactive
C=CC(=O)OCCOCCOC(=O)C=C	54.7 µM (active)	24.4 µM (active)	inactive	inactive	inactive	inactive	inactive	inactive	–	inactive	inactive	inactive	–	inactive	inactive	inactive	inactive	inactive	–	–
